In publication PMC4336329 (PLoS ONE, 2015):
Out of some 310,000 compounds screened, about 14,000 (4.5%) showed an effect of 50% or more. The effect is printed as a negative number. This excerpt belongs to a sample that is enriched for strong results.

target: human ether-à-go-go-related gene (hERG) potassium channel (human, UniProt Q12809); experiment: primary screen, population patch clamp on CHO cells stably expressing hERG; higher = less effect of the substance
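Further: peak tail current of the secondary pulse compared with the same well before compound.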

Sequence of human ether-à-go-go-related gene (hERG) potassium channel (Q12809 whole entry, looked up): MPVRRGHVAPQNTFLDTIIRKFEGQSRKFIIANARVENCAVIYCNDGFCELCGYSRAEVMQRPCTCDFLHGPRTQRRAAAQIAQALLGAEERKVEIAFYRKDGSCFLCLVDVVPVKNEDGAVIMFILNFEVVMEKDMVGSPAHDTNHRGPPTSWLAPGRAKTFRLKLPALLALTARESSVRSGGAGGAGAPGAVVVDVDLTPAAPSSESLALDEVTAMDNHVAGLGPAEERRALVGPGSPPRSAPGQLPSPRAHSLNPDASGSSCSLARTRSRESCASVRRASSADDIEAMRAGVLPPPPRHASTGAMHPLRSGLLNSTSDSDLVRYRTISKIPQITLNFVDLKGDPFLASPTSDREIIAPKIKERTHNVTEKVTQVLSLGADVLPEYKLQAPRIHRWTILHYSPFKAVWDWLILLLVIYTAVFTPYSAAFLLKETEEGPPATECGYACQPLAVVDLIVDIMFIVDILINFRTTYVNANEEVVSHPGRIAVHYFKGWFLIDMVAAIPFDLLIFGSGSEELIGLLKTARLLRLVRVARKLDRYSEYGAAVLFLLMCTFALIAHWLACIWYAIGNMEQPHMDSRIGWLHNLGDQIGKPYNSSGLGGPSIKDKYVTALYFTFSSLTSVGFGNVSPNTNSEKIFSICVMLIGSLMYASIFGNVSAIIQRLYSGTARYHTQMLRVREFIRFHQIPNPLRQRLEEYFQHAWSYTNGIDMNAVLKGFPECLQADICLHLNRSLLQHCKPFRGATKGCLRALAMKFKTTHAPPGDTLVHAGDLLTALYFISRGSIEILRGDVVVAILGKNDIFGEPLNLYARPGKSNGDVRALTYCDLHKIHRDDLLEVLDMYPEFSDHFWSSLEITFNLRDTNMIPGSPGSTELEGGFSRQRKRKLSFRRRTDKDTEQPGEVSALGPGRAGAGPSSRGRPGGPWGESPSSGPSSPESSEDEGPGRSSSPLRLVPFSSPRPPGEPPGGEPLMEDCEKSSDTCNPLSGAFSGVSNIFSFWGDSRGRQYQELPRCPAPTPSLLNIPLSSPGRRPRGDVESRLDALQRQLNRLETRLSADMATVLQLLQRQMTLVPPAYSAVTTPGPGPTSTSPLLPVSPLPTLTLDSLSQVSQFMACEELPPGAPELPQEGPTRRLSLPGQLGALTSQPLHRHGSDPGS

Row | Compound | hERG current change (%, negative = inhibition) at 10uM [%]
1 | Cc1c(NS(=O)(=O)c2ccc(Cl)c(C(=O)OC(C)C(=O)N3CCOCC3)c2)c(=O)n(-c2ccccc2)n1C (centres unmarked) | 5.07
2 | COC(=O)c1[nH]c2ccc(Cl)cc2c1NC(=O)C1CC1 | 17.1
3 | N#Cc1cccc(NC(=O)COC(=O)CCc2ccc(S(=O)(=O)N3CCOCC3)cc2)c1 | -60.1
4 | CCOc1ccc(NC(=O)C2CCC(C)(C(=O)O)C2(C)C)cc1 (centres unmarked) | 6.49
5 | Cn1c(Sc2ccc([N+](=O)[O-])cc2C(F)(F)F)nnc1-c1ccccc1 | -55
6 | Cc1ccccc1OCC(=O)NNC=O | 22.9
7 | COc1cc(/C=N/NC(=O)Cc2ccccc2)ccc1Oc1ccc([N+](=O)[O-])cc1[N+](=O)[O-] | 1.03
8 | O=c1oc2ccccc2c(Nc2ccccc2)c1CN1CCCCC1 | -57.1
9 | COCCN1CCN(C(=O)C2CCC(=O)N(CCc3ccccc3)C2)CC1 (centres unmarked) | 5.79
10 | CCC(C)NC(=O)CSc1nc2c(sc3ccccc32)c(=O)n1CCCN1CCOCC1 (centres unmarked) | -53.4
11 | CC(C)c1ccc(S(=O)(=O)N2CCN(C(C)C(=O)N3CCCC3)CC2)cc1 (centres unmarked) | -11.8
12 | CN(CCO)c1nc(N)c2c(N)nc3c(c2c1C#N)CC(=O)N3Cc1cccs1 | -29.6
13 | C=CCn1c(SCC(=O)N2CCN(c3ccc(F)cc3)CC2)nnc1-c1ccco1 | -70.2
14 | COc1cccc(CN(C)C(=O)c2cccnc2SC)c1OC | 9.74
15 | O=C(COc1ccccc1)NC1CCCCCCC1 | -4.51
16 | O=C(Cc1ccc(F)cc1)N/N=C/c1ccncc1 | -8.56
17 | COCCn1c(=N)c(C(=O)NCc2ccco2)cc2c(=O)n3cc(C)ccc3nc21 | -82.1
18 | Brc1ccc(C2=CSC3=NCCN23)cc1 | -29.5
19 | Cn1c(C(=O)OCC(=O)NCc2cccs2)cc2sccc21 | 3.37
20 | COc1ccc(CNC(=O)C(C#N)c2nc3ccccc3nc2N2CCCC2)cc1 (centres unmarked) | 10.1
21 | O=C(CCc1nnc2ccc(N3CCCC3)nn12)Nc1ccc(F)cc1F | 8.27
22 | COC(=O)c1c(C(=O)OC)c(-c2ccc(OC)cc2)n2c1CS(=O)C2 (centres unmarked) | 10.1
23 | COc1cccc(CSc2nnc(CSc3nc4nc(C)cc(C)n4n3)s2)c1 | -54.4

Row | Compound | hERG current change (%, negative = inhibition) at 10uM [%]
24 | Cc1ccccc1C(=O)OC1OC(=O)C(Cl)=C1N1CCOCC1 (centres unmarked) | -20.1
25 | CN(CC(=O)Nc1ccc(Cl)cc1)CC(=O)Nc1cccc2ccccc12 | -2.26
26 | CN1CCN(c2ccc(NS(=O)(=O)c3ccc(Cl)cc3)cn2)CC1 | -40.2
27 | COc1ccc(CNC(=S)Nc2ccc(S(N)(=O)=O)cc2)cc1 | 22.1
28 | Cc1ccc(C)c(OCC(O)CN2CCC(CN3C(=O)c4cccc5cccc(c45)C3=O)CC2)c1.Cl (centres unmarked) | -68.2
29 | O=C(c1ccc(Cl)cc1)N1CCC(C(=O)N2CCCc3ccccc32)CC1 | -76.4
30 | O=c1[nH]c(=S)n(CCC2=CCCCC2)c(O)c1/C=N/Nc1ccccc1 | -7.83
31 | COc1cccc(C2NC(CC(C)C)(C(=O)O)C3C(=O)N(Cc4ccccc4)C(=O)C23)c1O (centres unmarked) | 10.2
32 | COc1ccc(CNCCc2ccc3c(c2)OCO3)c(OC)c1OC.O=C(O)C(=O)O | -29.9
33 | CCOCCCNC(=O)Cn1cnc2c(cnn2-c2ccc(C)c(C)c2)c1=O | 3.91
34 | Cc1ccc(C)c(OCc2cc(C(=O)N3C[C@@H](C)O[C@@H](C)C3)no2)c1 | 4.95
35 | O=C(O)C1CC(=O)N(CCc2ccccc2)C1 (centres unmarked) | 6.79
36 | CC(=O)NC1CC2CCC(C1)N2Cc1ccc(C)cc1 (centres unmarked) | -25.4
37 | Cl.OC(CN1C2=NCCN2c2ccccc21)c1ccccc1 (centres unmarked) | -42.7
38 | COc1cc(Nc2c3c(nc4ccccc24)CCCC3)cc(OC)c1OC | -65.9
39 | CC1(C)Cc2c(sc(NC(=O)c3ccc(S(=O)(=O)N4CCCC4)cc3)c2C#N)C(C)(C)N1 | -8.79
40 | COC(=O)c1ccccc1C(=O)N(Cc1cccnc1)CC1CCCN(C2CCCCC2)C1 (centres unmarked) | -40
41 | CCOC(=O)CNc1ncnc2nc[nH]c12 | 9.53
42 | Cc1ccc(C)c(C(=O)CN2C(=O)NC3(CCC(C)CC3)C2=O)c1 (centres unmarked) | -18.3
43 | CCN(CC)S(=O)(=O)c1ccc(NC(=O)COC(=O)c2ccc(NC(=O)CC#N)cc2)cc1 | 20.5
44 | CC(=O)Nc1cccc(NC(=O)CSc2nnc(Cc3cccn3C)n2-c2ccc(C)cc2)c1 | -11.9
45 | O=C(OCc1nc2ccsc2c(=O)[nH]1)c1ccc(Cl)s1 | -5.59
46 | O=C(c1ccsc1)N1CCCC(N2CCN(c3cccc(Cl)c3)CC2)C1 (centres unmarked) | -47.1

Row | Compound | hERG current change (%, negative = inhibition) at 10uM [%]
47 | CN(C(=O)COC(=O)/C=C/c1cn(-c2ccccc2)nc1-c1ccc2c(c1)OCCO2)C1CCS(=O)(=O)C1 (centres unmarked) | -3.86
48 | CCOc1ccccc1CN1CCCC(C(=O)c2ccc(OC)c(OC)c2)C1 (centres unmarked) | -74.2
49 | CN1CCN(/N=C/c2c(O)n(CCC3=CCCCC3)c(=S)[nH]c2=O)CC1 | -64.9
50 | c1cnc2ccc(C(c3nnnn3C3CCCCC3)N3CCN4CCCC4C3)cc2c1 (centres unmarked) | -109
51 | CCN1CCN(CC(O)COc2ccc3c(C)cc(=O)oc3c2)CC1.Cl (centres unmarked) | -0.83
52 | CC(=O)c1cc2c(cc1NC(=O)CCc1c(C)nc3ncnn3c1C)OCO2 | -10.1
53 | O=c1[nH]c(=O)n(CCC2=CCCCC2)c(O)c1C=NCCCn1ccnc1 | -17.6
54 | O=C(CN1CCCC1)Nc1ccccc1Sc1ccccc1 | -13.5
55 | Cc1ccc(N=CC2=C(O)CC(c3ccccc3Cl)CC2=O)cc1 (centres unmarked) | -6.91
56 | CC1(C)CC(NC(=O)COc2cc3oc(=O)c4c(c3cc2Cl)CCC4)CC(C)(C)N1 | 11.2
57 | CCc1nc(C)c(C#N)c2cc(OC)c(OC)cc12 | 1.21
58 | C=CCNC(=O)c1ccc2c3n(nc2c1)-c1ccc(C)cc1CO3 | -24.6
59 | COC(=O)c1[nH]c2ccc(Cl)cc2c1NC(=O)CCN1CCOCC1 | 2.71
60 | O=C(CCc1ccccc1)NCCCNC(=O)CCc1ccccc1 | 7.49
61 | OCCNc1nc(Cl)nc(NCc2ccco2)n1 | 8.89
62 | O=C(O)c1ccccc1-n1c2ccccc2c2ccccc21 | 19
63 | COC(C(=O)Nc1cccc([N+](=O)[O-])c1)c1ccccc1 (centres unmarked) | 1.56
64 | OCC1(Cc2ccc(Cl)cc2)CCN(Cc2ccc3nsnc3c2)CC1 | -61.5
65 | Cc1ccc(NC2=NCC(=O)N2Cc2ccc3c(c2)OCO3)cc1 | -5.93
66 | CCOc1ccc(OCc2cccc(C(=O)N(CC)CC)c2)cc1 | -67.6
67 | O=c1oc2ccccc2c(N2CCCCC2)c1CN1CCCCC1 | -18.4
68 | O=C(CSc1nc2ccccc2n1CC(=O)NCc1ccccc1)NCc1ccco1 | -20.2
69 | O=S(=O)(Nc1ccccc1)c1ccc2c(c1)CCO2 | 11

Row | Compound | hERG current change (%, negative = inhibition) at 10uM [%]
70 | NC(=S)N/N=C1\CC(c2ccc3c(c2)OCCCO3)Oc2ccc(F)cc21 (centres unmarked) | 6.23
71 | COc1ccc(S(=O)(=O)N2CCc3ccccc32)cc1C(=O)O | -6.25
72 | O=C(CSc1nnc(-c2ccc(Br)cc2)n1CCc1ccccc1)NC1CCS(=O)(=O)C1 (centres unmarked) | -86.8
73 | COc1ccccc1CN1CCN(Cc2nc(Cc3ccccc3)no2)CC1 | -36
74 | O=C(Nc1ccc(Cl)c(Cl)c1)N(CCCN1CCOCC1)Cc1cccs1 | -78
75 | O=C(Nc1ccc(Br)cc1)C1CCCC1 | 9.31
76 | COC(=O)c1cc(-c2ccccc2)sc1NC(=O)CN1C(=O)c2ccccc2C1=O | 15.9
77 | O=C(N/N=C/c1cccnc1)c1cccc(F)c1 | 2.67
78 | O=C(NC1CCCN(Cc2ccc(Cl)cc2)C1)c1ccnc(Cl)c1 (centres unmarked) | -38.6
79 | CC1CC(C)CN(CCCNC(=O)CCC(=O)N2CC(C)Oc3ccccc32)C1 (centres unmarked) | -32.2
80 | Cc1ccc(-c2nnc(SCC#CCOC(=O)c3ccco3)o2)cc1 | -6.36
81 | O=C(Nc1ccc(Oc2ccccc2)cc1)C1CCN(c2ncccn2)CC1 | 0.064
82 | CC(C)=NN/C(N)=N/C(=S)Nc1ccc(C)cc1 | -3.24
83 | CCN(CC)S(=O)(=O)c1ccc(/C=C/C(=O)Nc2c(C)n(C)n(-c3ccccc3)c2=O)cc1 | 19.4
84 | Cc1ccc(C(=O)COC(=O)c2nc3nccc(C)n3n2)c(C)c1 | -7.14
85 | CCOc1cccc(N2C(=O)CC(N(CCc3ccc(OC)c(OC)c3)C(=O)CC)C2=O)c1 (centres unmarked) | 24.9
86 | O=c1[nH]c(=S)n(CCC2=CCCCC2)c(O)c1/C=N/N1CCOCC1 | -41.8
87 | Cc1onc(-c2c(Cl)cccc2Cl)c1NC(=O)NNc1ccccn1 | -11.7
88 | Cc1cccc(C)c1Nc1nnc(SCC(=O)NC2CCS(=O)(=O)C2)s1 (centres unmarked) | 1.96
89 | Cc1ccc(NC(=O)NNC(=O)C2CC(c3cccnc3)=NO2)cc1 (centres unmarked) | 4.19
